Results filed as inconclusive are left out. Activity calls are given as the source filed them.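 The calls were made as follows: active = all three timepoint tests show falling viability with half-maximal potency at or below twice the top dose; inconclusive = timepoint tests disagree on the call; inactive = all timepoint tests inactive.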
Assay: LOX IMVI melanoma resazurin viability loss, dose response, HRAS target identification, cell-based, Alamar Blue fluorescence, 8/24/48 h, dry powder (AID 720606)
Conditions: 24 h; series mostly up to 35 µM

CCC(=O)N(c1ccc(OC)c(Cl)c1)C(C(=O)NCCc1ccccc1)c1cccs1 (configuration not stated)
outcome: inactive

Cc1onc(C(=O)N2CCN(C(c3ccncc3)c3ccncc3)CC2)c1[N+](=O)[O-]
outcome: inactive

Reference: PubChem BioAssay AID720606 (Broad Institute, 2013)
